The values that follow come from PubChem BioAssay (NCATS).

Several values for one entry are separate records, joined by “and”; a condition that tells them apart may be missing. Identical values can stand only once. Records with an inconclusive call do not appear. Activity calls are given as the source filed them. Unless noted, calls come from the whole dose curve; as a rule, active = well fitted curve in the direction sought with a large enough effect; inconclusive = small, poorly fitted or top-dose-only effect, or another doubt; inactive = no such curve, though single readings can be large; an effect the other way counts as inactive or inconclusive.

Assay [1] has as its target Hexokinase-4 (Homo sapiens) + Glucokinase regulatory protein (Homo sapiens) (UniProt P35557+Q14397). Kind of assay: qHTS assay for inhibitors of recombinant human GCK-GKRP interaction: HTRF assay (AID 743207).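 Note: 0% = DMSO with GCK present and -100% = DMSO wells lacking GCK.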 An outline of the steps:
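HTRF read-out (ex 320 nm; 615/665 nm emission) after 60 min RT equilibration of 5 nM GST-GCK, 5 nM FLAG-GKRP, 2 uM S6P, compound and anti-FLAG/anti-GST detection antibodies; signal normalized between DMSO wells with and without GCK.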
In general terms: In qHTS, concentration-response curves come from the screen itself.

The nature of assay [2]: qHTS Assay for Identifying Gametocytocidal Compounds (AID 743244).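 Note: % is set by controls: 0 for no effect and ±100 for the full control effect; actives lower the fluorescent signal which means gametocytes are killed.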 The conditions noted are these: P. falciparum 3D7 stage III-V gametocytes, alamarBlue, 72 h; max response: stronger effect = lower value. An outline of the steps: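 Compounds are pinned into medium, gametocytes (stage III–V, 3D7, 20,000 cells/well) added, and plates held 72 h at 37 °C in 5% CO2. AlamarBlue follows for 24 h before fluorescence reading.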

Assay [3] can be described thus: qHTS assay for cell viability of HEK293 cells (AID 743288). Note: % is set by controls: 0 for no effect and ±100 for the full control effect; nearly all actives have a fitted effect of over 50% in size. The note with it: ATP luminescence (CellTiter-Glo), 18 h; max response: stronger effect = lower value. The procedure, abridged: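 Environmental chemicals tested in qHTS format against parental HEK293 cells; 18 h treatment, 37 C; read-out ATP luminescence (CellTiter-Glo), 30 min RT development.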
A short description of assay [4]: qHTS assay for cell viability of the p53RE-bla HCT-116 cell line (AID 743292). Note: % is set by controls: 0 for no effect and ±100 for the full control effect; nearly all actives have a fitted effect of over 55% in size. An outline of the steps: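 ATP-based luminescent viability (CellTiter-Glo, 30 min RT) after 16 h compound treatment at 37 C of p53RE-bla HCT-116 cells, seeded at 4,000 cells/well and rested 5 h before dosing.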
The nature of assay [5]: qHTS profiling of the MIPE4 collection as inhibitors of Plasmodium falciparum (3D7) proliferation (AID 743344; call rule not given here;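 note: scaled between DMSO vehicle wells and 0.29 µM artemisinin as full inhibition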). The conditions noted are these: P. falciparum 3D7 in erythrocytes, SYBR Green DNA fluorescence, 72 h; at 28.5 µM (top of the series) unless noted. The procedure, abridged:
(§1)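 Erythrocytes infected with P. falciparum (0.3% parasitemia, 2.5% hematocrit) incubated with compounds 72 h at 37 C, 5% CO2. Lysis with saponin/Triton buffer containing SYBR Green I, overnight at room temperature in the dark; DNA fluorescence (485/535 nm) normalised to 0.29 uM artemisinin and DMSO.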

A short description of assay [6]: qHTS profiling of the MIPE4 collection as inhibitors of Plasmodium falciparum (DD2) proliferation (AID 743345; call rule not given here). The note with it: P. falciparum Dd2 in erythrocytes, SYBR Green DNA, 72 h; at 28.5 µM (top of the series) unless noted. The procedure, abridged:
as §1

Assay [7] is described as follows: qHTS profiling of the MIPE4 collection as inhibitors of Plasmodium falciparum (DD2) proliferation (Rep 2) (AID 743346; call rule not given here). The note with it: P. falciparum Dd2 in erythrocytes, SYBR Green DNA, 72 h; at 28.5 µM (top of the series) unless noted. The procedure, abridged:
as §1

Assay [8] in a line: qHTS profiling of the MIPE4 collection as inhibitors of Plasmodium falciparum (HB3) proliferation (AID 743347; call rule not given here;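 note: plate controls were DMSO vehicle wells for no effect and artemisinin wells for full effect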). The conditions noted are these: P. falciparum HB3 in erythrocytes, SYBR Green DNA, 72 h; at 28.5 µM (top of the series) unless noted. The procedure, abridged: as §1
The nature of assay [9]: High-throughput drug toxicity screening in the BPDCN cell line Gen2.2 (AID 1224824; call rule not given here;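 note: cells exposed to compounds for 48 h before reading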). The conditions noted are these: Gen2.2 BPDCN cells; at 45.8 µM (top of the series) unless noted. An outline of the steps: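 CellTiter-Glo luminescence after 48 h compound exposure of Gen2.2 cells; percent activity set with DMSO as 100% and bortezomib (9.2 uM final) as 0%. Cells seeded at 500 per well, RPMI + 10% FBS, 37 °C.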

Assay [10] in a line: High-throughput drug toxicity screening in the BPDCN cell line Cal-1 (AID 1224825; call rule not given here). The note with it: Cal-1 BPDCN cell viability, qHTS; at 45.8 µM (top of the series) unless noted. The procedure, abridged: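 Exponentially growing Cal-1 cells, 500 per well in phenol red-free RPMI with 10% FBS, were exposed to compounds for 48 h at 37 °C, 5% CO2. Viability was read by CellTiter-Glo luminescence and normalised to DMSO (100%) and 9.2 uM bortezomib (0%).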

A short description of assay [11]: qHTS assay for measurement of the activity of small molecule inhibitors on Zika virus induced Caspase-3 activity in human iPSC derived neural progenitor cells (hNPCs) (AID 1224857). Note: % of control where 0% means no effect; nearly all actives have a fitted effect of over 65% in size. The procedure, abridged: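 Pretreat hNPCs with compound 1 h; infect ZIKV 2 FFU/cell; 6 h 37 C, 5% CO2; Caspase-Glo 3/7, 30 min RT; luminescence; normalize to no-virus and virus-only wells.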

A short description of assay [12]: qHTS assay for measurement of the activity of small molecule inhibitors on Zika virus induced Caspase-3 activity in human astrocytoma cells (AID 1224859).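 Note: plate controls were ZIKV-infected untreated cells for no effect and uninfected cells for full effect.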 The procedure, abridged:
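Human SNB-19 astrocytoma cells in RPMI 1640 with 10% FBS receive compound one hour ahead of Zika virus at 2 FFU/cell. After 6 h infection, caspase-3/7 activity is detected by Caspase-Glo luminescence.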

Assay [13] is described as follows: qHTS Screen of the MIPE 4.0 Collection Against Ewings Sarcoma (RDES) (AID 1259252). Note: nearly all actives have a fitted effect of over 35% in size. Note: potency is the fitted concentration of half-maximal effect. The procedure, abridged:
(§2)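 Compound titrations go onto adherent log-phase cells 4 h after seeding, incubate 48 h at 37C, then CellTiter-Glo luminescence reports viability relative to DMSO and cell-free controls.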

Assay [14] in a line: qHTS Screen of the MIPE 4.0 Collection Against Ewings Sarcoma (EW8) (AID 1259255).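 For viability: 100% = DMSO-treated cells and 0% = medium-only wells without cells.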 Note: nearly all actives have a fitted effect of over 35% in size. Note: potency is the fitted concentration of half-maximal effect. The procedure, abridged:
as §2

Assay [15] is described as follows: qHTS Screen of the MIPE 4.0 Collection Against Ewings Sarcoma (TC32) (AID 1259256). Note: nearly all actives have a fitted effect of over 45% in size. Note: potency is the fitted concentration of half-maximal effect. The procedure, abridged: as §2
The nature of assay [16]: qHTS profiling for inhibitors of Plasmodium falciparum (3D7) proliferation (AID 743322).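 Note: infected erythrocytes exposed to compound for 72 h before lysis; 100% = DMSO vehicle wells and 0% = 0.29 µM artemisinin.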 The note with it: P. falciparum 3D7 proliferation. An outline of the steps:
as §1

The nature of assay [17]: qHTS profiling for inhibitors of Plasmodium falciparum (DD2) proliferation (AID 743323; call rule not given here). The conditions noted are these: lower = more inhibition. The procedure, abridged:
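P. falciparum Dd2-infected erythrocytes (0.3% parasitemia, 2.5% hematocrit) exposed 72 h at 37 C, 5% CO2. Lysis with SYBR Green, overnight at room temperature, fluorescence 485/535 nm; normalized to 0.29 uM artemisinin and DMSO.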

The nature of assay [18]: qHTS profiling for inhibitors of Plasmodium falciparum (HB3) proliferation (AID 743324).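 Note: 100% = DMSO vehicle wells and 0% = artemisinin-treated control wells.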 The conditions noted are these: Plasmodium falciparum HB3 blood-stage proliferation. The procedure, abridged:
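P. falciparum HB3 grown in erythrocytes (0.3% parasitemia, 2.5% hematocrit final) with compound for 72 h at 37 C, 5% CO2. Parasite DNA detected by SYBR Green after saponin/triton lysis overnight; normalized to 0.29 uM artemisinin and DMSO.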

A short description of assay [19]: qHTS Screen of the MIPE 4.0 Collection Against Ewings Sarcoma (TC71) (AID 1259253). Note: potency is the fitted concentration of half-maximal effect; nearly all actives have a fitted effect of over 40% in size. An outline of the steps: as §2

Hexokinase-4 (Homo sapiens) + Glucokinase regulatory protein (Homo sapiens), sequence (P35557 whole entry, looked up): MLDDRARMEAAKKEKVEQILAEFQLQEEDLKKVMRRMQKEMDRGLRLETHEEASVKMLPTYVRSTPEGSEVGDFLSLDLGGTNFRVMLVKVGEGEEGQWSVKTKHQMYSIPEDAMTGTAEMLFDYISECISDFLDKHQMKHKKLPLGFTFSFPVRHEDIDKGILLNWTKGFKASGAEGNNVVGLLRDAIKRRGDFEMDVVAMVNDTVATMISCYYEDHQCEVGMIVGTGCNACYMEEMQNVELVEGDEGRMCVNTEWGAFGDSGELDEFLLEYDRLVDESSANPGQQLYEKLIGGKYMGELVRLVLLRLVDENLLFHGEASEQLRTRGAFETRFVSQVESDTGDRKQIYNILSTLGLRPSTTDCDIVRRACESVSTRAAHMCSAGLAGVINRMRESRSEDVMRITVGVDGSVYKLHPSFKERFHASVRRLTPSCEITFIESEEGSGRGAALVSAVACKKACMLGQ
Hexokinase-4 (Homo sapiens) + Glucokinase regulatory protein (Homo sapiens), sequence (Q14397 whole entry, looked up): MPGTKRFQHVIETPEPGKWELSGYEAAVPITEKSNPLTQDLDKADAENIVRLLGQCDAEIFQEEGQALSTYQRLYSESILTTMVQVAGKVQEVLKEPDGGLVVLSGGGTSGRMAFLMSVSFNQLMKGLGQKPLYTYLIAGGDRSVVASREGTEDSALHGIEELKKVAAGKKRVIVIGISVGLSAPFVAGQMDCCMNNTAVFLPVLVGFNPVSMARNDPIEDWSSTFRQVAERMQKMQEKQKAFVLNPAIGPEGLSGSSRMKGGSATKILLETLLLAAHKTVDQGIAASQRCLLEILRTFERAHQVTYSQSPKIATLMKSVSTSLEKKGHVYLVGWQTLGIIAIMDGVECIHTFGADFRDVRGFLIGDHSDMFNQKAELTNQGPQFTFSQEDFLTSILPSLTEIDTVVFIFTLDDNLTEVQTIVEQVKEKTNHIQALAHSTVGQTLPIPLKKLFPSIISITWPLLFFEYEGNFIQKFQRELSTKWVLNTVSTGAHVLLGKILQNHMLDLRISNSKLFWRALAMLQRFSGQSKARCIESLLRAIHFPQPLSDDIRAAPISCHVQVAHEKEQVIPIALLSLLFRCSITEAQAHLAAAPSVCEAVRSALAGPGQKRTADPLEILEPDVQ

For the compound `Cn1c(=O)c2c(ncn2C)n(C)c1=O`, the Potency entry in assay [1], in assay [4], in assay [11], in [12], in [13] and in [14] was “inactive” in each case. In addition, the Potency entry in assay [15] was “inactive”. Also, the max response was -4.77% (inactive) and 11.8% (inactive) in [2]; 0.413% (inactive) and -8.15% (inactive) in [3]. In assay [5], the parasite growth, % of DMSO control turned out to be 91.2%. In assay [6], this compound came in with a parasite growth remaining, % of DMSO control (lower = more inhibition) of 96.6%. The parasite growth, % of control (lower = inhibition) in [7] came to 81.8%. For the same compound, in [8], the growth, % of control is 103%. Also, the cell viability, % of control (lower = more cytotoxic) in assay [9] was 150%. Besides, in [10], the viability (% of control) is 116%.
In the case of `Cc1ccc(-c2cc(C(F)(F)F)nn2-c2ccc(S(N)(=O)=O)cc2)cc1`, the max response in [2] was 2.3% (inactive) and -2.23% (inactive); in assay [3], -4.48% (inactive). Besides, the Potency entry in [4], in assay [11] and in assay [12] was “inactive” in each case. For the same compound, the remaining parasite growth % (stronger effect = lower value) in assay [16] (at 28.7 µM (top of the series)) stood at 17.6%; in assay [16] (at 57.5 µM (top of the series)) it was 11.7%. In addition, the activity, percent of control in assay [17] (at 28.7 µM (top of the series)) is 45.8%; in assay [17] (at 57.5 µM (top of the series)), 21.2%. Besides, the remaining proliferation (% of control), lower = more inhibition in [18] (at 28.7 µM (top of the series)) amounted to 12.9%; in [18] (at 57.5 µM (top of the series)), 16%. Moreover, the parasite growth, % of DMSO control in [5] is 21.9%. This compound also had a parasite growth remaining, % of DMSO control (lower = more inhibition) in assay [6] of 64.9%. In addition, the parasite growth, % of control (lower = inhibition) in [7] was 35%. In assay [8], this compound displayed a growth, % of control of 7.95%. In assay [9], the cell viability, % of control (lower = more cytotoxic) was 250%. In addition, the viability (% of control) in assay [10] turned out to be 90.2%. Moreover, the Potency in assay [13] was 4.18 µM (active); in assay [19], 13.2 µM (active); in [14], 20.9 µM (active); in assay [15], 11.8 µM (active).
As to `CN(CCOc1ccc(NS(C)(=O)=O)cc1)CCc1ccc(NS(C)(=O)=O)cc1`, in [2], the max response is 1.01% (inactive). In [5], this compound registered a parasite growth, % of DMSO control of 115%. Besides, in assay [6], the parasite growth remaining, % of DMSO control (lower = more inhibition) worked out at 89.2%. For the same compound, in assay [7], the parasite growth, % of control (lower = inhibition) was 119%. The growth, % of control in assay [8] came out at 56.2%. Besides, the cell viability, % of control (lower = more cytotoxic) in assay [9] is 181%. Besides, in assay [10], the viability (% of control) was determined as 112%. The Potency entry in assay [11] and in assay [12] was “inactive” throughout. The Potency in assay [19] was 16.6 µM (active).
